High-throughput results (PubChem)
SMN2 splice up: increases expression of the SMN2 splice variant; 210,000 tested, 2.8% active; Potency, µM (titrated, usually from 46.1 µM), inactives show top-dose activity change, positive = activation, usual class: activators; HEK293 SMN2-luciferase splicing reporter, luminescence, 30-36 h; note: % of control where 0% means no effect; nearly all actives have a fitted effect of over 55% in size
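HEK293 cells carry an SMN2 minigene-luciferase reporter in which exon 7 inclusion puts luciferase in frame. Cells were seeded at 2000 cells/well, attached for 10-12 hours, then exposed to compounds for 30-36 hours at 37C before ONE-Glo luminescence.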
Luc counter: blocks Kinase-Glo luciferase, a counter-screen artifact; Q27757; Kinase-Glo luciferase, ATP luminescence, 8 min; Potency, µM (doses to about 38.3 µM), for inactives: at the highest dose activity change, negative = inhibition, usual class: inhibitors; 200,000 tested, 0.28% active; AID 1379; note: % is set by controls: 0 for no effect and ±100 for the full control effect; nearly all actives have a fitted effect of over 60% in size
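Compounds were added to a substrate mix at pH 7.2 (50 mM imidazole, 10 uM ATP, within the enzyme's linear range), followed by Kinase-Glo detection reagent; luminescence was measured after 8 minutes at ambient temperature.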
FLuc modulator: inhibits or activates purified firefly luciferase, miR-21 counter-screen | P08659 | purified FLuc, Km substrates, luminescence inhibition | Potency, µM (top dose mostly 57.5 µM), for the others: top-dose activity change, negative = inhibition, most hits filed as inhibitors | 360,000 tested, 6.9% active;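 note: plate controls were vehicle for no effect and reference inhibitor for full effect; nearly all actives have a fitted effect of over 55% in size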
Target sequence (P08659 whole entry, looked up): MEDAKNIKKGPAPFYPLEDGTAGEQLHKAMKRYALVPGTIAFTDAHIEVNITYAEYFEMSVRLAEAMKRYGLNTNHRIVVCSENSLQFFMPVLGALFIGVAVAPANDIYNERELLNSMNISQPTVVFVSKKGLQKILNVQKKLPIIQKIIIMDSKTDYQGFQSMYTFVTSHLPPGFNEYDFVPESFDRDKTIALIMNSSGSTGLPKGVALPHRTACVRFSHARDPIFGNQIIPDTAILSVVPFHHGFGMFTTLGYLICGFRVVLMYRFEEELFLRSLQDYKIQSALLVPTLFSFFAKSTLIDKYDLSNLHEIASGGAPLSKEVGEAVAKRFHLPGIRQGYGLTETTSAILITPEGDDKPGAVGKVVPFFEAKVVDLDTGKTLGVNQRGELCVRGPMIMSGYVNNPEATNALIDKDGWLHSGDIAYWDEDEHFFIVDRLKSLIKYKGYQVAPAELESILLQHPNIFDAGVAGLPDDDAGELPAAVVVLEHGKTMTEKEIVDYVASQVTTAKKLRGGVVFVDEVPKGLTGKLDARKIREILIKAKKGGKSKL
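Purified P. pyralis luciferase, 10 nM final, with Km-level 10 uM D-luciferin and 10 uM ATP in 50 mM Tris acetate pH 7.5, 10 mM Mg acetate, 0.01% Tween-20, 0.05% BSA; 6-point qHTS titration about 60 µM downward; luminescence read.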
ELG1 genotox: inducers of genotoxicity in HEK293T ELG1-luciferase cells; HEK293T ELG1-luciferase reporter, luminescence, 16 h; Potency, µM (highest dose often 46 µM), for the others: top-dose activity change, positive = activation, hits mostly activators; 330,000 tested, 1.3% active; AID 504466; note: % of control where 0% means no effect; nearly all actives have a fitted effect of over 60% in size
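Genotoxic stress is detected as increased luminescence from luciferase-tagged ELG1 in HEK293T cells, measured with ONE-Glo after a 16 hr treatment at 37 °C.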
Rab9 promoter act: activates the Rab9 promoter; Huh7 Rab9 promoter-luciferase reporter, luminescence, 24 h; Potency, µM (series often up to 9.22 µM), for inactives: top-dose activation, negative = inhibition, hits mostly activators; 320,000 tested, 2.8% active; note: % of control where 0% means no effect; nearly all actives have a fitted effect of over 60% in size
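Using Huh7 cells stably transfected with Rab9 promoter–luciferase, compounds were incubated 24 h at 37 °C, 5% CO2; luciferase luminescence was read 10 min after reagent addition.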
NPC1 promoter act: NPC1 promoter activation; Huh7 NPC1 promoter luciferase reporter, 24 h; Potency, µM (highest dose often 9.22 µM), for the others: at the highest dose activation, usual class: activators; 320,000 tested, 2.4% active; AID 485313; note: % of control where 0% means no effect; nearly all actives have a fitted effect of over 60% in size
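Luminescence read-out of NPC1 promoter-driven luciferase in stably transfected Huh7 cells; compounds delivered in DMSO and left 24 h at 37C, 5% CO2, qHTS titration format.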
* marks the source's active call; other numbers are inactive results; ? = inconclusive; nt = no result given; [ ] = another dose, or the depositor's remark. Hits are enriched below; roughly 7.5% of the tested compounds scored in any of these assays. Calls come from the whole dose curve; as a rule, active = well fitted curve in the direction sought with a large enough effect; inconclusive = small, poorly fitted or top-dose-only effect, or another doubt; inactive = no such curve, though single readings can be large; an effect the other way counts as inactive or inconclusive. Potency is the fitted concentration of half-maximal effect.

SMILES	SMN2 splice up	Luc counter	FLuc modulator	ELG1 genotox	Rab9 promoter act	NPC1 promoter act
O=S1(=O)N=C(Nc2nncs2)c2ccccc21	-11%	-1%	19µM*	-1%	-1%	-2%
COc1ccccc1C(=O)NC(=O)Nc1c(C)cc(C)cc1C	nt	nt	-20%	3%	0%	-1%
CC(C)Cn1c(/C=N/Nc2nc3ccccc3[nH]2)nc2ccccc21	-72%	-2%	?	?	-32%	-21%
COc1ccc(-c2cc(C(=O)Nc3ccc4c(c3)OCO4)no2)cc1OC	-6%	nt	0%	18%	-2%	-1%
CCOc1ccc(Nc2n[nH]c(=S)s2)cc1	nt	nt	?	?	1.8µM*	2.5µM*
COc1ccc2c(c1)-c1nc(NC(=O)c3ccc(C)cc3)sc1CC2	12%	nt	2.7µM*	nt	nt	nt
COc1cccc(CNC(=O)c2ccc(C3SCCS3)cc2)c1	nt	nt	17µM*	17%	6%	4%
CCc1ccc(C(=O)Nc2nnn(CC)n2)cc1	0.5µM*	?	4.3µM*	1.6µM*	0.5µM*	2µM*
CCN(CC)CCCCNc1ncc2cc(-c3cc(OC)cc(OC)c3)c(NC(=O)NC(C)(C)C)nc2n1	nt	nt	0%	?	-11%	-13%
N/C(Cc1cccs1)=N\OC(=O)COc1ccc(Br)cc1Cl	6%	-5%	11µM*	?	25%	?
O=C(O)CC1S/C(=N/N=C/C=C/c2ccccc2)NC1=O (stereo not drawn)	-6%	-6%	19µM*	3%	0%	-2%
CC(C)CCNC(=O)C1CCN(c2nc3ccccc3o2)CC1	-31%	-2%	-2%	-7%	-1%	1%
O=C(O)COc1ccc(NC(=O)c2ccc3c(c2)C(=O)N(C2CCCCC2)C3=O)cc1	nt	nt	-1%	-3%	-2%	1%
O=C(NCCSCc1c(F)cccc1Cl)Nc1ccccc1	nt	nt	17µM*	4%	9%	18%
CCCCNC(=O)CNC(=O)c1nn(-c2ccc(OC)c(Cl)c2)c(=O)c2ccccc12	nt	nt	0%	4%	-2%	0%
Oc1ccc(/C=N/NC(=S)N2CCOCC2)cc1	-46%	?	7.6µM*	9%	28%	26%
CCc1ccc2nc(N3CCC(C(=O)NCCC(C)C)CC3)sc2c1	-7%	nt	1.9µM*	nt	nt	nt
COc1ccc(OCC(=O)Nc2ccc3c(c2)N(C)C(=O)c2ccccc2S3)cc1	nt	nt	-10%	nt	nt	nt
COCCOC(=O)c1c(C)oc2ccc(OCc3ccccc3)cc12	-7%	-1%	-20%	-1%	-2%	-1%
COc1ccc(NC(=O)c2ccc(-n3nc(C)cc3C)cc2)cc1OC	-21%	-9%	15µM*	0%	18%	-2%
O=C(O)CCN1C(=O)CC(N2C(=O)/C(=C/c3ccc(Cl)cc3)SC2=S)C1=O (stereo not drawn)	1%	-4%	19µM*	-6%	0%	-5%
COc1ccc(OC)c(-c2csc(NC(=O)Cc3ccccc3F)n2)c1	nt	nt	11µM*	-31%	4%	14%
COc1ccc(N2CC(C(=O)N[C@@H](C)C(=O)NCc3ccccc3OC)CC2=O)cc1 (stereo partly drawn)	nt	nt	2%	6%	1%	-7%
COc1cc(-c2nc3ccc(C)cn3c2Nc2ccc3c(c2)OCCO3)ccc1O	?	17%	21µM*	4%	0%	1%
Cc1ccc(NC(=O)C2CC2c2ccccc2)c([N+](=O)[O-])c1 (stereo not drawn)	nt	nt	19µM*	?	22%	?
Cc1[nH]c2ccccc2c1-c1cc(-c2cc(-c3c(C)[nH]c4ccccc34)on2)no1	-4%[9.22 µM]	0%[7.66 µM]	nt	nt	nt	nt
O=C(NNC(=O)c1ccco1)c1cccc(Br)c1	nt	nt	-2%	-15%	-18%	-4%
COc1cccc(-c2cc(C(=O)Nc3ccc(F)cc3)[nH]n2)c1	nt	nt	1.7µM*	nt	nt	nt
COc1ccccc1CNS(=O)(=O)c1ccc2c(c1)NC(=O)C(C)S2 (stereo not drawn)	nt	nt	1%	-6%	-1%	3%
COc1ccc(C(=S)N2CCC(C(N)=O)CC2)cc1Br	2%	2%	-8%	5%	-1%	-5%
